Results as given in PubChem BioAssay AID588676 (Johns Hopkins Ion Channel Center, 2011).
The campaign covered roughly 310,000 compounds. About 3,900 (1.3%) were called active.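 How the source made its calls: active means calcium-response B-score plate-corrected more than 3 library SD below zero, starting fluorescence within 5 deviations, no agonist response on first addition; inactive means the rest.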 The entries come from a sample that favours actives as a whole.

These compounds were tested against Mas-related G-protein coupled receptor member X1 (Homo sapiens) (UniProt Q96LB2) (assay: blockade of BAM8-22-evoked MrgX1 calcium response – HEK293 cells, Fluo-4 calcium flux, primary screen (AID 588676;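 on B-score: peak minus trough fluorescence over baseline after final BAM8-22 challenge near maximal dose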)). Settings: Fluo-4, BAM8-22 antagonism, at 10 µM; stronger effect = lower value.
Sequence of Mas-related G-protein coupled receptor member X1 (Homo sapiens) (Q96LB2 whole entry, looked up): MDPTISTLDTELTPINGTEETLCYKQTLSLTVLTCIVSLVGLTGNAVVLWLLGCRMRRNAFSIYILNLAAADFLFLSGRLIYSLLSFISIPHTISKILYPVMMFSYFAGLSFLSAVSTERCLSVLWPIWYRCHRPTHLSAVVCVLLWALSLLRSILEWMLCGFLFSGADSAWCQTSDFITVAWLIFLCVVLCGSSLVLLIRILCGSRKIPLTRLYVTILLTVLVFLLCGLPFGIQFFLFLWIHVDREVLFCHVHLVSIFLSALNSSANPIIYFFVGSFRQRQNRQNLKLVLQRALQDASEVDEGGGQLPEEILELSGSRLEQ
With `CCN(Cc1ccccc1)S(=O)(=O)c1cc(C(=O)O)ccc1OC` the B-score was “inactive”. In the case of `CCOc1ccccc1NC(=O)COc1ccc(S(=O)(=O)N2CCCC2)cc1`, the B-score is reported as “inactive”. For `COc1ccc(-c2nn(C)c(=O)c3ccccc23)cc1NC(=O)COc1ccccc1`, the B-score was -8.18 (active). With `COc1ccc(-c2cc(C(=O)N(C)Cc3ccc(OC)c(OC)c3OC)c3ccccc3n2)cc1OC` the B-score was “inactive”. `CCOC(=O)c1c(S(=O)(=O)Nc2cccc(Cl)c2)c(C)n(C)c1C` was tested, and the B-score was “inactive”. `Cc1ccc(CNC(=O)C2CC(=O)N(C3CCCCCCC3)C2)cc1` (stereo unspecified) was tested, and the B-score was “inactive”. `Nc1nc(NCC2CCCO2)nc(Nc2ccccc2F)c1[N+](=O)[O-]` (stereo unspecified) was tested, and the B-score was “inactive”. `COc1ccc(-n2nc3c(N4CCC(C(=O)NCc5ccccc5)CC4)nnc(C)c3c2C)cc1` was tested, and the B-score was “inactive”. For `CCOC(=O)C1C(=O)NC(N2CCN(c3ccccc3)CC2)=NC1c1ccco1` (stereo unspecified), the B-score was “inactive”. With `CCc1ccc(-c2cc3c(=O)n(CC(=O)NCCCN4CCN(Cc5ccccc5)CC4)nc(C)n3n2)cc1` the B-score was “inactive”. In the case of `Cc1ccc2cc(/C=N/Nc3ccc(C(=O)O)cc3)c(Cl)nc2c1`, the B-score is reported as -14.6 (active). `COc1ccc2c(c1)C(=O)Nc1cc(Cl)ccc1N2` was tested, and the B-score was “inactive”. In the case of `Cc1ccc(S(=O)(=O)N(C)c2nc3ccccc3n3c(C(C)C)nnc23)cc1`, the B-score is reported as “inactive”. For `C=CCn1c(=O)c2ccccc2n2c(SCC(=O)N3CCCc4ccccc43)nnc12`, the B-score was “inactive”. In the case of `O=C1c2cccc3cccc(c23)C(=O)N1c1cccc(O)c1`, the B-score is reported as “inactive”. With `CCN(C(=O)CSc1nc2ccccc2n1CC)C1CCS(=O)(=O)C1` (stereo unspecified) the B-score was “inactive”. For `Oc1cc2c(cc1O)CN(C(=S)NCCc1ccc(Cl)cc1)CCC2`, the B-score was “inactive”. `CC(=O)c1cc(-c2ccccc2)n(CC(=O)NC2CCCCC2)c1C` was tested, and the B-score was “inactive”. With `Clc1ccc(-c2nc3ccccn3c2CN2CCSCC2)cc1` the B-score was -5.66 (active). In the case of `Cc1cc(OCCCCOc2ccc(C#N)cc2)ccc1[N+](=O)[O-]`, the B-score is reported as “inactive”. With `CCCCn1c(N)c(N(CC(C)C)C(=O)c2ccc(-n3c(C)ccc3C)cc2)c(=O)[nH]c1=O` the B-score was “inactive”. With `Cc1ccccc1N1CCN(S(=O)(=O)c2ccc3ccccc3c2)CC1` the B-score was “inactive”. For `O=C(C1CC(=O)N(c2ccc(F)cc2)C1)N1CCN(c2ccccc2)CC1` (stereo unspecified), the B-score was “inactive”. With `COC(=O)c1c(NC(=O)COc2ccc(Cl)cc2Cl)sc2c1CC(C)(C)NC2(C)C` the B-score was “inactive”. In the case of `CCOC(=O)CNC(=O)CSc1nnc(COc2ccc(Cl)cc2)n1CC`, the B-score is reported as “inactive”. In the case of `O=C(NCCc1csc(-c2ccccc2)n1)c1ccccc1F`, the B-score is reported as “inactive”. In the case of `O=c1cc(CO)oc(C(Nc2cccc(C(F)(F)F)c2)c2ccccn2)c1O` (stereo unspecified), the B-score is reported as “inactive”. With `COc1ccc(CC(=O)c2ccc(O)cc2O)cc1OC` the B-score was “inactive”. With `CCS(=O)(=O)c1ccc2oc(SCC(=O)N3c4ccccc4CC3C)nc2c1` (stereo unspecified) the B-score was “inactive”. `CCCOC(=O)c1c(NC(=O)c2cnn3c2NC(c2ccccc2)CC3C(F)(F)F)sc2c1CCCC2` (stereo unspecified) was tested, and the B-score was “inactive”. For `CC1Cc2ccccc2N1C(=O)CSc1nnc(-c2ccc(S(=O)(=O)N3CCCC3)cc2)n1C` (stereo unspecified), the B-score was “inactive”. `CN(C)N1C(N)=C(C#N)C(c2ccc(Br)cc2)C2=C1CCCC2=O` (stereo unspecified) was tested, and the B-score was “inactive”. For `C/C(=N\NC(=O)Cc1ccc(F)cc1)c1ccc(F)cc1`, the B-score was -8.25 (active). In the case of `CC1=C/C(=N\OS(=O)(=O)c2ccccc2)C=CC1=O`, the B-score is reported as -5.63 (active). In the case of `CCOC(=O)c1c(NC(=O)CSc2nccc(=O)[nH]2)sc(C)c1C`, the B-score is reported as “inactive”. In the case of `O=C(NC(=S)N1CCc2ccccc21)c1ccco1`, the B-score is reported as “inactive”. In the case of `COc1ccccc1Oc1nc(-c2cccnc2)nc2ccccc12`, the B-score is reported as -5.1 (active). For `Cc1cc(C)c(S(=O)(=O)NCC2CCC(C(=O)NCc3ccc4c(c3)OCO4)CC2)c(C)c1` (stereo unspecified), the B-score was “inactive”. With `CCOc1ccc(NC(=O)Nc2ccc(N(C)C(C)=O)cc2)cc1` the B-score was “inactive”. With `CCc1cc(=O)oc2cc(C)cc(OCC(=O)N3CCC[C@@H]3C(=O)O)c12` the B-score was -7.63 (active). In the case of `Cc1cccc(N(C(=O)c2csnn2)C(C(=O)NCc2ccccc2)c2ccncc2)c1` (stereo unspecified), the B-score is reported as “inactive”. `O=C(Cc1c(F)cccc1Cl)Nc1ccc(-n2cnnn2)cc1` was tested, and the B-score was “inactive”. With `O=C1CCC(C(=O)N2CCCCO2)CN1Cc1cccc(C(F)(F)F)c1` (stereo unspecified) the B-score was “inactive”. For `Cc1ccc(S(=O)(=O)n2cccc2CO)cc1`, the B-score was “inactive”. With `COc1ccc2[nH]c3nc(SCC(=O)NC4CC4)nnc3c2c1` the B-score was “inactive”. For `CCCCCCCCCCOC(=O)Cn1c(COc2cccc(OC)c2)[n+](C)c2ccccc21`, the B-score was -13.2 (active). In the case of `O=C(CCN1C(=O)C2C3C=CC(C3)C2C1=O)Oc1ccc2ccccc2c1` (stereo unspecified), the B-score is reported as “inactive”. For `Nc1ccc2nc3c(=O)[nH]c(=S)[nH]c3nc2c1`, the B-score was “inactive”. For `CS(=O)(=O)Nc1ccccc1N=C(c1ccccc1)c1ccccc1`, the B-score was “inactive”. In the case of `Cc1ccc2oc(=O)c3cnn(CC(=O)N(Cc4ccco4)C4CCCCC4)c3c2c1`, the B-score is reported as “inactive”. With `CCc1nnc(NC(=O)CSc2nnc(Cc3ccccc3)n2-c2ccc(OC)cc2)s1` the B-score was “inactive”. With `CCN1CCN(CCNC(=O)c2ccc(/C=C3/Sc4ccccc4N(Cc4cccc(C)c4)C3=O)cc2)CC1` the B-score was -7.53 (active). `Cc1ccc(OC(=O)CCC(=O)Nc2ccc(Br)cc2)cc1` was tested, and the B-score was “inactive”. With `CC(=O)N(C)c1ccc(NC(=O)C(F)(F)F)cc1` the B-score was -7.18 (active). With `N/C(=N\OS(=O)(=O)c1cccc([N+](=O)[O-])c1)c1ccncc1` the B-score was “inactive”. `Clc1ccc(-c2nnc(-c3ccccc3)nc2N2CCSCC2)cc1` was tested, and the B-score was “inactive”. With `Cc1cccc(Nc2nc(-c3ccccc3)cs2)n1` the B-score was “inactive”. With `O=C(CN1CCCCCC1)Nc1c(Cl)cc(Cl)cc1Cl` the B-score was “inactive”. In the case of `Cc1cc(C)n(CCNC(=O)CC2C(=O)NCCN2Cc2ccc(C)o2)n1` (stereo unspecified), the B-score is reported as -4.73 (active). `Cc1ccn2c(=O)nc(SCC(=O)NCc3ccc(F)cc3)nc2c1` was tested, and the B-score was “inactive”. In the case of `COc1ccc(-c2cc(C(F)(F)F)nc(SCCC(=O)NCc3ccco3)n2)cc1`, the B-score is reported as “inactive”. For `O=C(NCCc1ccc(Cl)cc1)C1CC(=O)N(C2CCCCC2)C1` (stereo unspecified), the B-score was “inactive”. `CCOc1ccc(NS(=O)(=O)c2ccc(C(=O)NC3CCN(Cc4ccccc4)CC3)cc2)cc1` was tested, and the B-score was “inactive”. `CCOC(=O)c1sc(NC(=O)COc2ncnc3ccccc23)c(C(=O)OCC)c1C` was tested, and the B-score was “inactive”. For `Cc1cccc(-n2c(Cc3cc(=O)[nH]c(=O)[nH]3)nnc2SC(C)C)c1`, the B-score was -6.63 (active). For `COc1ccc(NC(=S)Nc2ccc(S(N)(=O)=O)cc2)c(C)c1`, the B-score was “inactive”.
